Source: PubChem BioAssay (National Center for Advancing Translational Sciences (NCATS))
The entries come from a sample that favours hits as a whole.
Pf Dd2 growth – inhibitors of Plasmodium falciparum Dd2 growth | 4.3% of 120,000 active | P. falciparum Dd2 growth, SYBR Green, 72 h | Potency, µM (top dose mostly 28.9 µM), without a hit: at the highest dose activity, negative = inhibition, hits mostly inhibitors | AID 1347417; active = well fitted inhibition curve with a large enough effect;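 note: plate controls were DMSO vehicle for no effect and reference drug for full effect; nearly all actives have a fitted effect of over 65% in size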
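Infected erythrocytes (Dd2, 0.3% parasitemia, 2.5% hematocrit final) are added to compound in RPMI-1640/Albumax II medium, grown 72 h at 37C in low oxygen, then lysed with saponin/Triton-X containing SYBR Green and read by fluorescence.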
Active calls of the source: *; i = inactive; ! = not confirmed by another sample; [ ] = dose if it differs, or a comment. Potency is the fitted concentration of half-maximal effect.

SMILES | Pf Dd2 growth
CC(C)CN1C[C@@H]2OCC(=O)N(Cc3cccnc3)[C@@H]2C1 | i
CN1C(=O)C2(c3ccccc31)N(c1ccc(Br)cc1)C(=O)CS2(=O)=O (stereo not given) | -18%
CNC(=O)C(=O)NCC(c1ccc2c(c1)OCO2)N1CCOCC1 (stereo not given) | 7%
Cc1ccc(-c2ccccc2CN)c(C)c1 | 5µM*
CCCN(CCC)C(=O)Cn1c(=O)n(Cc2ccc(C(=O)NCCc3ccc(Cl)cc3)cc2)c(=O)c2ccccc21 | -4%
CN(C)S(=O)(=O)N1C[C@@H]2CC[C@H](C1)N(C(=O)CCn1cnnn1)C2 | 1%
COc1cc(OC)cc(OCc2nc3c(n2Cc2ccccc2)C(=O)N(Cc2cccc(Cl)c2)CCN3)c1 | 7.9µM*
CCOc1ccccc1NC(=O)CSc1nnc2[nH]c(=O)cc(C)n12 | 8%
COc1cccc(C(=O)NC2CCN(c3cnn(C)c(=O)c3)CC2)c1 | -4%
CC(C)(C)OC(=O)N1CCC(c2c(C(=O)N3CCOCC3)cnn2-c2ccccc2Cl)CC1 | -16%
COc1ccc(CN2CCc3nc(N(C)C)[nH]c(=O)c3CC2)cc1Br | -7%[5.79 µM]
COc1cccc(-c2cc(C3CCN(C(=O)Nc4ccc(Cl)cc4F)CC3)[nH]n2)c1 | -23%
CCOc1ccc(C(c2c(O)cc(C)n(CCOC)c2=O)N2CCC(C)CC2)cc1 (stereo not given) | -6%
CCOC(=O)c1cccc(NC(=O)c2cc(CN3CCOCC3)on2)c1 | -18%
Cc1nn(Cc2ccccc2)c(C)c1[C@@H]1C=C[C@@H](NC(=O)Nc2cccc(C#N)c2)C1 | i
COc1ccc(Cl)cc1NC(=O)Cn1c(-c2ccccc2)nc(C)c(CCO)c1=O | i
COc1ccc(-n2ncc(C(=O)N3CCN(c4cc(C)ccc4C)CC3)c2C2CCN(C(=O)OC(C)(C)C)CC2)cc1 | 25%
COc1ccc2oc(=O)c(C(=O)N3CCN(c4cc(Cl)ccc4Cl)CC3)cc2c1 | 2%
Cc1ccc(-c2onc(C)c2C)cc1S(=O)(=O)NCc1ccco1 | i
COc1ccc(C(=O)COC(=O)C(Cc2c[nH]c3ccccc23)NC(=O)c2ccc(C(C)(C)C)cc2)cc1 (stereo not given) | i
CCC(CC)NC(=O)C1CCCN(C(=O)c2ccccc2)CCC(=O)NCC1 (stereo not given) | -3%
O=C(c1cnccn1)N1CCC(Cc2nc(C3CCOCC3)no2)CC1 | 75%
CC(=O)Nc1ccc(NC(=O)C2CC(=O)N(c3n[nH]c4cccc(F)c34)C2)cc1 (stereo not given) | 10%
COc1cccc(CNC(=O)C2CCN(S(=O)(=O)c3ccc4c(c3)CCCN4C(C)=O)CC2)c1 | -20%
O=C(NC[C@H]1O[C@H](Cc2cc(-c3ccc(F)cc3)on2)CC[C@@H]1O)c1ccc(F)cc1 | -3%[44.1 µM]
SMILES | Pf Dd2 growth
CCOc1cccc(CN2C[C@@H]3C(=O)N(Cc4ccc5c(c4)OCO5)C(=O)[C@@H]3C2)c1 | 83%
O=C(O)c1cccc(-c2cnc3ccccc3c2)c1 | 31%[44.1 µM]
O=C(CN1C(=O)C2(SCC(=O)N2c2ccccc2)c2ccccc21)NCc1ccccc1 (stereo not given) | -14%
Cc1ccc(C)c(NC(=O)c2cc(S(=O)(=O)NCc3ccccc3)ccc2F)c1 | 114%
COCC(=O)NC[C@@H]1C=C(C)[C@H](CC(=O)N2CCCC2)C[C@H]1C(C)C | -22%[44.1 µM]
Cc1cccc(C(=O)N2CCCC(c3noc(COc4ccccc4)n3)C2)c1 (stereo not given) | 2%
Cc1ccc(-c2nc(C3CC(=O)N(c4ccc(F)c(Cl)c4)C3)no2)cc1C (stereo not given) | 63%
C#CCNC(=O)c1cc(-c2ccc([S+](C)(=O)[O-])cc2)nc2c1cnn2C | -3%
O=C(O)CC1CCCN(c2cn[nH]c(=O)c2)C1 (stereo not given) | 10%
COc1cccc(N2C(=O)NC(=NC3CCCCC3)C23CCCN(CCC(C)C)C3)c1 (stereo not given) | 11µM*
Cc1cc(NC(=O)C2CCN(C(=O)c3ncn4c3COC(c3ccc(F)cc3)C4)CC2)ccc1F (stereo not given) | i
CCOc1ccc(-c2nnc(SCC(=O)Nc3ccc(C)cc3Cl)o2)cc1 | 13%
Cc1ccsc1C(=O)N1CCC(Oc2ncccc2C(=O)N2CCCCC2)C1 (stereo not given) | -12%
Oc1ccc(-c2nc(C3CC3)nc3c2CN(Cc2ccsc2)CC3)cc1 | 7.1µM*
COc1ccc(CC(=O)N2CCC(c3n[nH]c(=O)n3Cc3ccc(F)cc3)CC2)cc1 | i
COc1ccc(C(=O)/C=C/c2cn(CC(O)CN(CC(C)C)CC(C)C)c3ccccc23)cc1 (stereo not given) | 3.2µM*
COc1ccc(NC(=O)c2cnc(N3CCCC3)nc2)cc1OC | 7%
Cc1nc(-c2c3n(c(=O)n(CC(=O)NCc4ccccc4Cl)c2=O)CCCC3)no1 | 21%
C#CCNC(=O)CC[C@H]1CNC(=O)[C@@H]2[C@@H](CCN2Cc2ccc(C)cc2)N1C | i
CCOc1cc(=O)n2c(c1C(=O)NCc1ccccn1)CCCCC2 | 2%
Cc1cccc(C(=O)Nc2cccc(C3OC(=O)N(Cc4ccccc4)C3C(=O)NCC(C)C)c2)c1 (stereo not given) | -8%
CCOc1ccc(-c2oc3ccc(C)cc3c(=O)c2O)cc1 | -15%
CCOc1ccc(-c2nc3c(c(SCC(=O)Nc4ccccc4C)n2)Cc2ccccc2O3)cc1 | -6%
Fc1cccc(-c2nnn3c2nc(NC2CCCCC2)c2ccccc23)c1 | 8.9µM*
O=C(Nc1ccc(Cl)cc1)c1cnn2c1NC(c1ccccc1)=CC2c1ccccc1 (stereo not given) | 3.2µM*
SMILES | Pf Dd2 growth
COc1ccc(Cl)cc1NC(=O)N1CCC2(CC1)Oc1ccccc1C(=O)N2Cc1ccc(F)cc1 | 13µM*
Cc1cc(N2CCCCC2)nc2ccc(NC(=O)/C=C/c3ccc(OC(C)C)cc3)cc12 | 10µM*
Clc1ccc(CCNC(c2nnc(-c3ccccc3)o2)c2ccccc2Cl)cc1 (stereo not given) | 11µM*
OCc1cccc(-c2ccc3ncc(Nc4ccccc4Cl)n3n2)c1 | 4µM*
Cc1noc(-c2ccn3c(CNC(=O)COc4ccccc4)nnc3c2)n1 | -12%
COc1ccc(CC(=O)Nc2ccc3nc(Nc4cccc(Cl)c4)cc(C)c3c2)cc1OC | i
COCCNC(=O)c1nc(-c2cccc(C(F)(F)F)c2)c2ccccn12 | i
O[C@@H]1C[C@@H](c2nc(-c3ccc(F)cc3)no2)N(Cc2cc3ccccc3o2)C1 | 15%[44.1 µM]
O=C(N[C@@H]1CNCCC[C@H]1O)c1ccc(OCc2ccccc2)cc1 | i
c1ccc(-c2ccc(CNCc3cccs3)o2)cc1 | i
COc1ccc(-n2nc(C3CCN(Cc4cccnc4)CC3)[nH]c2=O)cc1 | -13%
O=C(O)CCCC(=O)N1Cc2ccccc2CC2(CCCN(CC3CCCCC3)C2)C1 (stereo not given) | 6%
CN(C)c1ccc(C(=O)N[C@H]2C[C@@H](c3nc(-c4ccc5c(c4)OCO5)no3)N(C)C2)cc1 | i
CC(=O)N1CC[C@H]2COC(=O)N2c2cc(C)ccc2C1 | 17%[44.1 µM]
Cc1ccc(-c2cn[nH]c2C2CCCN(C(=O)CCCn3cnnn3)C2)cc1 (stereo not given) | -18%
Cc1noc(-c2cn(C3CCN(C(=O)C4(c5ccccc5)CC4)CC3)nn2)n1 | 12%
O=C(NC1CCCC1)c1ccc(OC2CCN(CCCC(F)(F)F)CC2)c(Cl)c1 | 1.4µM*
N#Cc1cccc(NC(=O)O[C@@H]2CO[C@H]3[C@@H]2OC[C@@H]3Nc2nccc(-c3cccc(C#N)c3)n2)c1 | i
O=C(c1cccs1)N1CCC2(CC1)N=C(c1ccccc1)NO2 | i
